Inconclusive results are not listed. Values without a mark were called inactive. Calls of active or inactive are those of the source. Calls follow the shape of the dose curve; as a rule, active = well fitted activation curve with a large enough effect in the repeat runs; inconclusive = weak or mixed curves; inactive = no such curve, though single readings can be large or run the other way.

The text below walks through data of PubChem BioAssay (Tox21).
% is scaled to controls: 0 for no effect and ±100 for the full control effect; potency is read from the fitted curve at half-maximal effect.

This assay is described as follows: qHTS assay to identify small molecule agonists of the estrogen related receptor signaling pathway with the pleiotropic PPARgamma coactivator (PGC) (AID 1224823). The note with it: ERR/PGC reporter cell line, luciferase agonist mode; series mostly up to 46.1 µM; activation: at the top concentration. An outline of the steps:
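Steps: plate PGC/ERR cells at 2,000 cells/well; incubate 6 h, 37 C/5% CO2; pin-transfer compounds (DMSO); incubate 18 h, 37 C; add One-Glo; 30 min RT; read luminescence.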
On the technique in general: In qHTS, concentration-response curves come from the screen itself.
As to `CCCN(CCc1ccccc1)C1CCc2c(O)cccc2C1` (stereo not drawn), the “activation” value was -4.26%.

Take `S=C(S)OC1CC2CC1C1CCCC21` (stereo not drawn): the “activation” value was -4.71%.

Turning to `Nc1nc(N)c2nc(CNc3ccc(C(=O)NC(CCC(=O)O)C(=O)O)cc3)cnc2n1` (stereo not drawn), the “activation” value is -19.1%.

Consider `NCC(O)C1CCCCCCC1` (stereo not drawn), for which the “activation” value was 3.66%.

As to `O=C(O)C1CCCN(CCC=C(c2ccccc2)c2ccccc2)C1` (stereo not drawn), the “activation” value is 2.23%.

`O=C1NC(=O)C(c2ccccc2[N+](=O)[O-])=C1Nc1ccc(O)c(Cl)c1`: the “activation” value was 5.04%.

Turning to `O=c1c(O)c(-c2cc(O)c(O)c(O)c2)oc2cc(O)cc(O)c12`, the “activation” value is -1.58%.

On to `Cc1cc2c(cc1Cl)N(C(=O)Nc1ccnc3ccccc13)CC2`, for which the “activation” value is 9.99%.

Take `CN1[C@@H](CC(=O)c2ccccc2)CCC[C@H]1C[C@H](O)c1ccccc1`: the “activation” value was 2.45%.

On to `NCC1OC(OC2C(O)[C@@H](OC3C(O)C(N)CC(N)C3OC3OC(CO)C(O)C(O)C3N)O[C@@H]2CO)C(N)C(O)C1O` (stereo partly drawn), for which the “activation” value is -1.48%.

As to `O=C(O)C1CCCNC1` (stereo not drawn), the “activation” value is 3.22%.

On to `CCCCOc1cc(CC2CNC(=O)N2)ccc1OC` (stereo not drawn), for which the “activation” value was 3.28%.

For the compound `O=Nc1c(-c2c(O)[nH]c3cc(Br)ccc23)[nH]c2ccccc12`, the Potency is 1.14 µM (active).

For `CC(C)C[C@H](NC(=O)[C@H](O)[C@H](N)Cc1ccccc1)C(=O)O`, the “activation” value is -2.87%.

In the case of `CCNC(=O)[C@H]1O[C@@H](n2cnc3c(N)nc(NCCc4ccc(CCC(=O)O)cc4)nc32)[C@H](O)C1O` (stereo partly drawn), the Potency was 1.28 µM (active).

For the compound `O=C1Cc2c([nH]c3ccc(Br)cc23)-c2ccccc2N1`, the Potency is 1.23 µM (active).

Consider `Cc1nc(N=Nc2ccc(C(=O)O)cc2)c(COP(=O)(O)O)c(C=O)c1O`, for which the “activation” value is -5.11%.

In the case of `O=C(N[C@@H](Cc1ccccc1)C(=O)CCl)OCc1ccccc1`, the “activation” value is -12.9%.

For the compound `NC(=O)c1ccc2[nH]ccc2c1`, the “activation” value is 11.5%.

On to `CCCCCCCCCCCCCCCCCC(=O)OC(CC(=O)O)C[N+](C)(C)C` (stereo not drawn), for which the “activation” value is 4.43%.

With `O=[N+]([O-])c1cccc2cn[nH]c12`, the “activation” value is 5.2%.

`CC(O)C(O)[C@H]1CNc2nc(N)[nH]c(=O)c2N1` (stereo partly drawn): the “activation” value was 1.1%.

With `NC(=O)CC[C@H](N)C(=O)O`, the “activation” value is 1.35%.
